Laboratory results reported in publication PMC4336329 (PLoS ONE, 2015).
About 14,000 (4.5%) of roughly 310,000 compounds showed an effect of 50% or more. The effect is printed as a negative number. For the sample, strong results were picked, then their nearest neighbours and some compounds at random. *1 amine or outer side, *2 acyl side, *3 side chain or, on linkers, in order; H or OH if unused. Where a SMILES comes first, the peptide text is derived from it. Bridges are numbered along the chain shown (N, C = ends). [ ]: non-standard residue; d: D form. ξ: configuration not given here. hSer(Ph(2-I,4-NO2,6-CO)) = O=C([C@H](CCOc1c(I)cc([N+](=O)[O-])cc1C(=O)[*:3])N[*:1])[*:2]; ξD = NC(CC(=O)O)C(=O)O

These compounds were tested against human ether-à-go-go-related gene (hERG) potassium channel (human, UniProt Q12809) (assay: primary screen, population patch clamp on CHO cells stably expressing hERG; higher = less effect of the substance).
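Note: peak tail current of the secondary pulse compared with the same well before compound.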

Sequence of human ether-à-go-go-related gene (hERG) potassium channel (Q12809 whole entry, looked up): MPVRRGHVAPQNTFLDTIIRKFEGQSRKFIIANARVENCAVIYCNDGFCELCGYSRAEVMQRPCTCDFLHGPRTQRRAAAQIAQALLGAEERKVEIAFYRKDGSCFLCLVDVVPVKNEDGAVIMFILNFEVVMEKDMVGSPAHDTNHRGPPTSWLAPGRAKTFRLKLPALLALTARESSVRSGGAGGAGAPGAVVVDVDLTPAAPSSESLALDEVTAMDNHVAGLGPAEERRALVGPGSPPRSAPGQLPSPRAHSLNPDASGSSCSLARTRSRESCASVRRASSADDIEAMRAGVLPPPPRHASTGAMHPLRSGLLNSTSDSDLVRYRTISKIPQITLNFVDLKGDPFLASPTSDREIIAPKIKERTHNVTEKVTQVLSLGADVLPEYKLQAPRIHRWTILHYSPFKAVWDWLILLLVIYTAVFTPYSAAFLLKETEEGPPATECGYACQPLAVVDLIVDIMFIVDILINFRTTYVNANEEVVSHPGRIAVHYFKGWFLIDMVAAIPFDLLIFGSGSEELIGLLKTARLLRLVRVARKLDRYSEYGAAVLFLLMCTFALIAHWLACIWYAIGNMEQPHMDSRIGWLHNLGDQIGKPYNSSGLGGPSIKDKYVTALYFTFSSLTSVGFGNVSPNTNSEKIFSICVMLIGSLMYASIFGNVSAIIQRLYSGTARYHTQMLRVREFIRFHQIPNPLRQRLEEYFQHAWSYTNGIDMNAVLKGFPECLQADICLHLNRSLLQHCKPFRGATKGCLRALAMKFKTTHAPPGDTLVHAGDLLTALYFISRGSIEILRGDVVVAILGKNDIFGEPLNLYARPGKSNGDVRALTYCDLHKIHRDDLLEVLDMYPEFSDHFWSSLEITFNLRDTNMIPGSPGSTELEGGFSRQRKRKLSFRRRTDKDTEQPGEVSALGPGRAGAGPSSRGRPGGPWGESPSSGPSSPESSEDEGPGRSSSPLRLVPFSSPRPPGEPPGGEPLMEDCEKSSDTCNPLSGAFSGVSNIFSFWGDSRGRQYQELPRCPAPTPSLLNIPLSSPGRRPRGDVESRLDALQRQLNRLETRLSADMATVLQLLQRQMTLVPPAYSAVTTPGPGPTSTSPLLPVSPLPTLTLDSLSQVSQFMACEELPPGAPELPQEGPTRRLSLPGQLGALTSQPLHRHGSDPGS

Row | SMILES | hERG current change (%, negative = inhibition) at 10uM [%]
1 | CCC1=NN2C(=N)/C(=C/c3ccc(OS(=O)(=O)c4ccccc4)cc3)C(=O)N=C2S1 | -3.25
2 | CCN1CC2=C(OC(N)=C(C#N)C2c2ccccc2)/C(=C\c2ccccc2)C1 (stereo not drawn) | -6.02
3 | CCNC(=O)/C=C/c1ccccc1[N+](=O)[O-] | 8.82
4 | c1ccc2c(N3CCCCC3)nc(N3CCCC3)nc2c1 | -69.6
5 | CC(=O)c1ccc(NS(=O)(=O)c2ccc3c(c2)CCC(=O)N3)cc1 | 8.49
6 | CN(Cc1ccccc1)C(=O)CSc1nc2ccccc2c(=O)n1Cc1ccco1 | -3.56
7 | O=C(c1cc(COc2c(F)cccc2F)on1)N1CCC(c2ccncc2)CC1 | -38.5
8 | COC(=O)c1ccc(NC(=O)C2CCN(C(=O)c3cc(OC)c(OC)c(OC)c3)CC2)cc1 | 6.73
9 | COc1ccc(CNCc2ccncc2)c(OC)c1.Cl | -0.685
10 | CCCNC(=S)N1CCN(c2nc(-c3ccc(C)cc3)cs2)CC1 | 5.6
11 | CCOc1cc([C@@H]2C[C@H]3CN(c4ccccc4)C(=O)[C@]34CCCN24)ccc1OC | -10.4
12 | Cc1ccc(-c2csc3ncnc(N4CCN(C)CC4)c23)cc1C | -18.7
13 | CC(CC(=O)Nc1cc(S(=O)(=O)N2CCOCC2)ccc1OCC(F)(F)F)c1ccccc1 (stereo not drawn) | -50.2
14 | Cc1sc2nc(CSc3ncn[nH]3)[nH]c(=O)c2c1C | 33.7
15 | O=C(NNc1cccc(Cl)c1)c1cccnc1Oc1ccccc1 | -8.21
16 | COc1ccc(CCn2c(=S)[nH]c3cc(C(=O)NCc4ccco4)ccc3c2=O)cc1OC | -1.08
17 | COc1ccc2nc(NC(=S)NC(=O)c3ccco3)sc2c1 | 25.2
18 | CCn1cc(CN2CCN(Cc3ccsc3)C(CCO)C2)cn1 (stereo not drawn) | -3.26
19 | COc1cccc2sc(N(CCN(C)C)C(=O)/C=C/c3cccs3)nc12.Cl | -41.5
20 | COc1ccc(C(=O)N=c2sc3c(C)ccc(OC)c3n2C)cc1 | 6.32
21 | CS(=O)(=O)c1ccc(Cl)c(NC(=O)CSc2nc3ccccc3c(=O)n2CCCN2CCOCC2)c1 | -47.7
22 | O=C(C1COc2ccccc2O1)N1CCN(c2ccccc2F)CC1 (stereo not drawn) | 9.47

Row | SMILES | hERG current change (%, negative = inhibition) at 10uM [%]
23 | COc1ccc2occ(C(=O)c3ccc(N)cc3)c2c1 | 2.02
24 | CCOC(=O)[C@H]1[C@H]2COc3ccc(C)cc3[C@@H]2N2C(=O)CN(Cc3ccc(C)cc3)C(=O)[C@@]12C | 4.36
25 | COC(=O)c1cc(C(=O)N2CCOCC2)cc([N+](=O)[O-])c1 | 21.7
26 | CCCCNc1nc2c(c(=O)n(C)c(=O)n2C)n1CCC | 9.61
27 | Cc1ccc(C)c2nc3sc(C(=O)O)cc3cc12 | 20.9
28 | C[C@H]1CC[C@H]2C(=O)N3[C@H](c4cccc(N5CCCC5=O)c4)[C@@H](C)CC[C@H]3C(=O)N2[C@@H]1c1cccc(N2CCCC2=O)c1 | -56.3
29 | O=C1[C@@H]2[C@H](C(=O)N1n1cnnc1)[C@H]1C=C[C@@H]2C1 | 11.5
30 | Cc1cccc(NC(=O)c2ccc(NCCc3ccccc3)c([N+](=O)[O-])c2)c1 | 6.78
31 | CCCC[N+]12CCC(CC1)C(Cc1ccccc1)C2.[Br-] (stereo not drawn) | 21.9
32 | O=C1CNC(=S)N1C(CO)c1ccccc1 (stereo not drawn) | 22.2
33 | CCCCCOC(=O)C1=C(C)NC(=O)NC1c1ccc(OC)cc1 (stereo not drawn) | 5.95
34 | CCOC(=O)c1nn(-c2ccc(F)cc2)c2c1CC/C2=C/c1ccccc1 | 8.7
35 | Cc1ccc2cc(CN(Cc3ccco3)S(=O)(=O)c3c(C)ccc4nsnc34)c(=O)[nH]c2c1 | 2.82
36 | Clc1ccc(Cn2c(-c3cccnc3Cl)nc3ccccc32)cc1 | -70.7
37 | N/C(=N\N=C\c1ccnc2ccccc12)SC1CC(=O)N(c2ccc(Br)cc2)C1=O (stereo not drawn) | 0.637
38 | Cc1cc(C)n(CC(=O)NNC(=O)c2cccc(C(F)(F)F)c2)n1 | 12.7
39 | Cc1csc(NC(=O)CSc2nncc(=O)n2N)n1 | 19
40 | Cc1ccc(OCCC(=O)O)cc1 | 13.4
41 | COc1cccc(CNC(=O)CCC2CCCN(C(=O)c3cc(C)on3)C2)c1 (stereo not drawn) | 5.3
42 | O=C(Nc1ccc2c(c1)OCCO2)c1cc(-c2ccccc2)nc2ccccc12 | 9.23
43 | CCOC(=O)N1CCN(C(=O)C2CCC(CNS(=O)(=O)c3ccccc3)CC2)CC1 (stereo not drawn) | 3.18
44 | CN(CC(=O)Nc1ccc(Cl)c(Cl)c1)CC(=O)Nc1ccc2c(c1)OCO2 | -3.52

Row | SMILES | hERG current change (%, negative = inhibition) at 10uM [%]
45 | CC(C)c1ccc(Nc2nc(Cl)nc(Cl)n2)cc1 | 19.1
46 | Cc1cc(C(=O)N/N=C/c2ccco2)c2ccccc2n1 | 1.37
47 | O=C(NCCc1ccccc1)c1ccc(CS(=O)Cc2cccc(Cl)c2)o1 (stereo not drawn) | -6.23
48 | Cc1nn(Cc2ccc(Cl)cc2)c(C)c1NC(=O)c1cc(-c2ccc3c(c2)OCO3)on1 | -3.11
49 | Cc1nc(-c2nc(-c3c(C(=O)NNC(=O)c4ccc(Cl)cc4)noc3C)cs2)cs1 | -35.1
50 | Cl.OCCNc1nc(NCc2ccccc2)c2ccccc2n1 | -54.6
51 | Clc1ccc(OCc2nc(-c3ccccn3)n[nH]2)cc1 | -55.6
52 | O=C(Nc1ncnc2sc3c(c12)CCCC3)c1ccncc1 | -14.2
53 | COc1ccccc1C(=O)NC(CCSC)C(=O)N1CCN(C/C=C/c2ccccc2)CC1 (stereo not drawn) | -109
54 | C/C=C(\C)C(=O)NCCN1C2=NC[C@@H](Cc3ccccc3)N2C[C@H]1Cc1ccc(O)cc1 | 12.8
55 | Cc1cc(=O)oc2cc(Oc3ccc([N+](=O)[O-])cc3[N+](=O)[O-])ccc12 | -64.4
56 | CCCCN(CC)CCCNC(=O)c1cn(C)c2ccc(S(=O)(=O)N(C)C3CCCCC3)cc2c1=O | -73.2
57 | Cc1ccc(NC(=O)c2ccc(Cl)cc2[N+](=O)[O-])nc1 | 6.4
58 | COc1ccc(CCC(N)=O)cc1OC | 11.1
59 | COc1ccccc1N1CCN(CCCNC(=O)Cn2ncc3c([nH]c4ccccc43)c2=O)CC1 | -68.6
60 | CCOC(=O)N1CCN(CC(=O)Nc2ccc(C)cc2)CC1 | -63.2
61 | CCn1cc(C(=O)O)c(=O)c2cc(F)c(N3CCN(S(=O)(=O)c4ccc(NC(=O)OC)cc4)CC3)cc21 | 21.8
62 | CCCCNC(=O)CSc1nnc(-c2cccc(S(=O)(=O)N3CCOCC3)c2)o1 | -18.1
63 | CCOC(=O)N1CCC(NC(=O)CS(=O)(=O)Cc2nc(-c3ccc(OC)cc3)oc2C)CC1 | 13.3
64 | O=C(COC(=O)Cc1ccsc1)NCc1ccc(Cl)cc1 | 10.6
65 | NC(=O)C1CCN(CC(=O)Nc2ccccc2C(=O)NC2CC2)CC1 | 1.42
66 | Nc1nc(NCCOCCO)nc(NCc2ccccc2)c1[N+](=O)[O-] | -1.49

Row | SMILES | hERG current change (%, negative = inhibition) at 10uM [%]
67 | O=C(Cc1cccs1)N1CCN(c2ccc(F)cc2)CC1 | -4.82
68 | c1ccc(CCc2nn3c(C4COc5ccccc5O4)nnc3s2)cc1 (stereo not drawn) | -1.79
69 | Cc1ccc2nc3c(cc(C(=O)NCCc4ccccc4)c(=N)n3CCN3CCOCC3)c(=O)n2c1 | -76.7
70 | OCCCc1nc2ccccc2n1Cc1ccccc1 | 7.46
71 | CC1(C(=O)Nc2nnc(SCc3ccccc3)s2)Cc2ccccc2C(=O)O1 (stereo not drawn) | -24.6
72 | CN(C)c1ccc(CN(C(=O)c2cc3ccccc3oc2=O)C2CCS(=O)(=O)C2)cc1 (stereo not drawn) | -11.8
73 | CS(=O)(=O)Nc1ccc(C2=NN(S(C)(=O)=O)C(c3cccs3)C2)cc1 (stereo not drawn) | -49
74 | COc1cc(CCCN2C(=S)NC[C@H]2Cc2ccc(O)cc2)cc(OC)c1OC | -16.4
75 | CCN(CC(=O)Nc1c(F)cccc1F)C(=O)c1ccc(S(=O)(=O)NCc2ccco2)cc1 | 8.72
76 | CCc1ccc(CC2(O)CC(C)N(C)CC2C)cc1 (stereo not drawn) | -29.7
77 | Cc1ccc(CN2CCN(Cc3c(C)nn(-c4ccc(F)cc4)c3C)CC2CCO)o1 (stereo not drawn) | -34.6
78 | COC(=O)C1CCN(Cc2nnc(-c3ccccc3)o2)CC1 | 16.1
79 | CN(C)S(=O)(=O)Oc1ccsc1C(=O)Nc1ccc(Cl)cc1 | -33.7
80 | COc1ccc(-c2cn3c(C)c(C(=O)N4CCN(c5ccc(F)cc5)CC4)sc3n2)cc1 | 1.07
81 | O=C(C1Cc2ccccc2CN1S(=O)(=O)c1ccc(F)cc1)N1CCOCC1 (stereo not drawn) | -18
82 | O=C(CNC(=O)/C(=C/c1ccccc1)NC(=O)c1ccc(Br)cc1)OCc1ccccc1 | -64
83 | CCCNC(=O)COc1ccc2c(=O)c(Oc3ccccc3F)coc2c1 | -61.6
84 | C[C@@H]1NC(=O)[C@H](CC(N)=O)NC(=O)c2cc([N+](=O)[O-])cc(I)c2OCC[C@@H](C(=O)NC(CC(=O)O)C(N)=O)NC1=O (stereo partly drawn) (NA[hSer(Ph(2-I,4-NO2,6-CO))][ξD]-NH2; lactam N-3) | 6.03
85 | CCOc1ccc(CN(C)CC(=O)Nc2cccc(C)c2)cc1OC | -77
86 | CN(C)CCCN(C(=O)c1ccc(S(=O)(=O)N2CCCCCC2)cc1)c1nc2cc3c(cc2s1)OCCO3.Cl | -59.7
87 | Cc1nc(SCC(=O)NCc2ccco2)nc(C)c1C | -6.76
